High-throughput results: PubChem BioAssay, National Center for Advancing Translational Sciences (NCATS)
HCMV inh – blocks human cytomegalovirus replication; activity change, negative = inhibition, % at 57.5 µM; 410,000 tested, 4.5% active; HFF cells, HCMV-luciferase reporter, 72 h; active compounds read low; AID 1259415; in the data active = activity change below about -60%; inconclusive = no clear call, values can overlap the other calls; inactive = above about -39%
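Inhibition of viral replication was scored as loss of reporter luminescence in HFFs infected with HCMV-luciferase (MOI 1 PFU/cell) for 72 h; compounds tested at 2 doses, normalized to buffer and Salinomycin controls.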
Pf growth 96h – P. falciparum growth inhibition at 96 hours | P. falciparum luciferase reporter growth, 96 h | Potency, µM (series often up to 28.7 µM), without a hit: at the top dose activity change, negative = inhibition, hits mostly inhibitors | 320,000 tested, 6.9% active | AID 504834; also: potency is read from the fitted curve at half-maximal effect
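Delayed-death screen, second-generation endpoint: infected erythrocytes, 2% hematocrit, 0.05% parasitemia final; 96 hours at 37 C, 5% CO2; luciferase detection reagent; luminescence decrease equals reduced growth.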
FBPA Giardia inh – blocks Giardia fructose-bisphosphate aldolase activity. A8B2U2. purified Giardia FBPA. Potency, µM (top dose mostly 59.6 µM), for the others: at the top dose activity, negative = inhibition, usual class: inhibitors. 290,000 tested, 0.71% active. AID 2451; also: potency is read from the fitted curve at half-maximal effect; nearly all actives have a fitted effect of over 55% in size
Target sequence (A8B2U2 whole entry, looked up): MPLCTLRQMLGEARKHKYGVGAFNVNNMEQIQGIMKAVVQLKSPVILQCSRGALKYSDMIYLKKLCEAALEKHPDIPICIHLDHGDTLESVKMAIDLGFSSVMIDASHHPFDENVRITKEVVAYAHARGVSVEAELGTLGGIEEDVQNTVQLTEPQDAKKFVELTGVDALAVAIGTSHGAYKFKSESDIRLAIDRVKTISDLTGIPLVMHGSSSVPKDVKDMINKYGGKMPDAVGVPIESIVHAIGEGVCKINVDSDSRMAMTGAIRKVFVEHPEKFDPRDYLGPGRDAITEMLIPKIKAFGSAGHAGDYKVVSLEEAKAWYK
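40 nM FBPA preincubated 10 min at RT with compound (up to 57.5 uM final), then substrate plus GAPDH/TPI/NAD/arsenate coupling and diaphorase/resazurin added. Fluorescence read after 20 min at RT, 525/598 nm.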
Sm TGR block – inhibitors of Schistosoma mansoni thioredoxin glutathione reductase; Q962Y6; purified TGR, DTNB reduction, TNB absorbance 405 nm; Potency, µM (highest dose often 114 µM), for the others: top-dose activity change, negative = inhibition, hits mostly inhibitors; 360,000 tested, 3% active; also: potency is read from the fitted curve at half-maximal effect; nearly all actives have a fitted effect of over 60% in size
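Kinetic colorimetric format: TGR-catalysed, NADPH-driven DTNB reduction monitored via TNB absorbance. Enzyme dispensed at 20 nM; compound exposure 15 min at room temperature before reaction start.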
Pf growth 48h – P. falciparum growth inhibition at 48 hours (one generation) | 310,000 tested, 5.9% active | Potency, µM (doses to about 28.7 µM), for the others: at the highest dose activity change, negative = inhibition, actives largely listed as inhibitors | P. falciparum luciferase growth in erythrocytes, 48 h; also: potency is read from the fitted curve at half-maximal effect
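Here the parasites carry a stable luciferase gene and grow inside erythrocytes in Albumax-based RPMI medium with compound for one erythrocytic cycle. Activity is scored as loss of luminescent signal.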
Active calls of the source: *; [ ] = another dose, or the depositor's remark. Only some compounds are listed: those with a hit (about 14% of all), similar ones and a draw of the others. Unless noted, calls follow the shape of the dose curve; as a rule, active = well fitted curve in the direction sought with a large enough effect; inconclusive = small, poorly fitted or top-dose-only effect, or another doubt; inactive = no such curve, though single readings can be large; an effect the other way counts as inactive or inconclusive. % is scaled to controls: 0 for no effect and ±100 for the full control effect.

Cc1ccc(NC(=O)Cn2c3ccc(F)cc3c3nc4n(c(=O)c32)CCS4)cc1F was read as HCMV inh -72.4*, Pf growth 96h 33.4%, FBPA Giardia inh -1.7%, Sm TGR block 11.4% and Pf growth 48h 138.7%.
Screening C#CCOCCOCCOCCNc1nc(N2CCN(C(=O)Cn3cc(CCCCN)nn3)CC2)nc(N2CCN(C(=O)[C@H](CCCCN)n3cc(CCCC)nn3)CC2)n1 returned HCMV inh -23.4, Pf growth 96h inconclusive, Sm TGR block -0.4% and Pf growth 48h inconclusive.
For Cc1ccc(NC(=O)N2CCN(c3nnc(C)c4c(C)n(-c5ccc(Cl)cc5)nc34)CC2)c(C)c1 the results were HCMV inh -14.3 and Sm TGR block -3.4%.
CN(C)S(=O)(=O)Nc1ccc(Cc2ccncc2)cc1 was read as HCMV inh 17.6.
For CCN(CC)c1cc2c(cc1F)c(=O)c(S(=O)(=O)c1ccc(OC)cc1)cn2Cc1ccccc1 the results were HCMV inh -9.8 and Sm TGR block -3.8%.
Screening O=C(C[n+]1cc(-c2ccc(Cl)cc2)n2c1CCC2)N1c2ccccc2Sc2ccccc21 returned HCMV inh -26.4, Pf growth 96h inconclusive, FBPA Giardia inh 10.4%, Sm TGR block -1.9% and Pf growth 48h 1.65µM*.
Screening COc1ccc(N/C=C(\C=C\C#N)S(=O)(=O)c2ccccc2)cc1 returned HCMV inh -5.5, Pf growth 96h -7.9%, FBPA Giardia inh 3.9%, Sm TGR block 6.31µM* and Pf growth 48h 5.5%.
For CC(C)=CCC/C(C)=C/CO/N=C1/C[C@@H](O)[C@@H](O)[C@@H]2[C@@H]3C(=O)N(c4cccc(Oc5ccccc5)c4)C(=O)[C@H]3CC[C@@H]12 the results were FBPA Giardia inh -3.2%[12.9 µM].
Screening Cc1ccc(OCC(=O)Nc2cc(C(C)(C)C)on2)cc1C returned HCMV inh 1.9, Pf growth 96h 6.0%, Sm TGR block -18.4% and Pf growth 48h 5.22µM*.
For Cc1oc(/C=N/NC(=O)CN(c2ccccc2Cl)S(C)(=O)=O)cc1Br the results were HCMV inh 11.0, Pf growth 96h 18.8%, FBPA Giardia inh -6.5%, Sm TGR block inconclusive and Pf growth 48h 12.7%.
`Cc1cccc(NC(=O)c2cc3c(n(-c4ccccc4)c2=O)CCCC3=O)n1` gave HCMV inh 49.5, FBPA Giardia inh inconclusive, Sm TGR block 31.6µM* and Pf growth 48h -1.1%.
Screening Cc1ccc(-c2nc3c(c(=O)[nH]c(=O)n3Cc3ccccc3)n2Cc2ccccc2)o1 returned HCMV inh inconclusive, Pf growth 96h inconclusive, FBPA Giardia inh -17.8%, Sm TGR block 17.8µM* and Pf growth 48h 5.86µM*.
`COc1cccc(C2=NOC(C(=O)Nc3cc(C)on3)C2)c1` (centres undefined) gave HCMV inh -101.8*, Pf growth 96h -6.8%, FBPA Giardia inh 9.0%, Sm TGR block 19.4% and Pf growth 48h -6.3%.
CN(C(=O)COC(=O)CCC(=O)c1ccc(F)cc1)C1CCCCC1 was read as HCMV inh -17.1.
For CC1(C)CC(=O)c2cnc(N3CCc4ccccc43)nc2C1 the results were HCMV inh 40.3, Pf growth 96h 184.5%, FBPA Giardia inh 0.1%, Sm TGR block 15.0% and Pf growth 48h 188.6%.
`CC(=O)Nc1ccc(CN(C)CC2CCCN(CCc3cccc(C(F)(F)F)c3)C2)cc1` (centres undefined) gave HCMV inh -30.1, Pf growth 96h inconclusive, FBPA Giardia inh 0.1%, Sm TGR block 1.6% and Pf growth 48h 4.15µM*.
Cc1ccc(-c2nc3ccc(Br)cn3c2Cc2cccc(Cl)c2)cc1 was read as HCMV inh -7.3.
